Source: PubChem BioAssay
KinaseGlo FLuc: Counterscreen for Luciferase (Kinase-Glo TM) Inhibition; Kinase-Glo luciferase, ATP luminescence, 8 min; Potency, µM (doses to about 38.3 µM), actives largely listed as inhibitors; 200,000 compounds, 0.28% hits; AID 1379, 2008; further: nearly all actives have a fitted effect of over 60% in size
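Light output from Kinase-Glo luciferase with luciferin and 10 uM ATP in 50 mM imidazole pH 7.2, KCl, MgCl2, Tween 20, BSA; compound pin-delivered, 8-min ambient incubation, then luminescence read.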
Rab9 promoter act: qHTS Assay for Rab9 Promoter Activators. 320,000 compounds, 2.8% hits. Huh7 Rab9 promoter-luciferase reporter, luminescence, 24 h. AID 485297, 2010. Potency, µM (highest dose often 9.22 µM), most hits filed as activators; further: nearly all actives have a fitted effect of over 60% in size
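Quantitative HTS format; Huh7 Rab9-luciferase reporter cells (1500/well) receive compound 2 h post-plating, incubate 24 h at 37 °C, then get luciferase reagent for 10 min before luminescence reading.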
FLuc modulator: qHTS profiling assay for firefly luciferase inhibitor/activator using purifed enzyme and Km concentrations of substrates (counterscreen for miR-21 project) | 360,000 compounds, 6.9% hits | Luciferin 4-monooxygenase (Photinus pyralis), P08659 | purified FLuc, Km substrates, luminescence inhibition | Potency, µM (series often up to 57.5 µM), hits mostly inhibitors; further: nearly all actives have a fitted effect of over 55% in size
Target sequence (P08659 whole entry, looked up): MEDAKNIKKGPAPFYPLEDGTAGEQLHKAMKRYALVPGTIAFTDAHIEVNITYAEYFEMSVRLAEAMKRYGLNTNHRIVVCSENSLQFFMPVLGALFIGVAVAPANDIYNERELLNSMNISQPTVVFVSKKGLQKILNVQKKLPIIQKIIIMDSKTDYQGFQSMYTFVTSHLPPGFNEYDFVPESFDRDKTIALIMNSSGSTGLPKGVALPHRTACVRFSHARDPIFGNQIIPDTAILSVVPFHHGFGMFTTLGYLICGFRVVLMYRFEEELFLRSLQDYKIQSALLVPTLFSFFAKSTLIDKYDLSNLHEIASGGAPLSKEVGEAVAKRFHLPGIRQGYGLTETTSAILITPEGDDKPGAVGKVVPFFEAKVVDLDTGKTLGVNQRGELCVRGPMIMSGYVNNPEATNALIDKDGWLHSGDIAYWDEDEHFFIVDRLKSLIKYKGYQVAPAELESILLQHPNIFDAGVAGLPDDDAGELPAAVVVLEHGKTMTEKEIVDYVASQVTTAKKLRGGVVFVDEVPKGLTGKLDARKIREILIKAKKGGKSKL
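Purified P. pyralis luciferase (10nM final) with 10uM D-luciferin and 10uM ATP (Km levels) in 50mM Tris acetate pH 7.5, 10mM Mg acetate, 0.01% Tween-20, 0.05% BSA; qHTS 6-point titration, ~60 µM downward; luminescence read.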
ELG1 genotox: qHTS screen for small molecules that induce genotoxicity in human embryonic kidney (HEK293T) cells expressing luciferase-tagged ELG1; 330,000 compounds, 1.3% hits; Potency, µM (top dose mostly 46 µM), hits mostly activators; HEK293T ELG1-luciferase reporter, luminescence, 16 h; AID 504466, 2011; further: nearly all actives have a fitted effect of over 60% in size
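Genotoxicity was scored as increased ELG1-luciferase reporter signal, measured by ONE-Glo luminescence (30 min, room temperature). Compound or vehicle exposure of the HEK293T reporter cells lasted 16 hr at 37°C.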
SMN2 splice enh: qHTS Assay for Enhancers of SMN2 Splice Variant Expression | Potency, µM (titrated, usually from 46.1 µM), most hits filed as activators | HEK293 SMN2-luciferase splicing reporter, luminescence, 30-36 h | AID 1458, 2008 | 210,000 compounds, 2.8% hits; further: nearly all actives have a fitted effect of over 55% in size
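qHTS luciferase splicing reporter: luminescence rises when SMN2 exon 7 is included in transfected HEK293 cells. Compound exposure lasted 30-36 h at 37C, with 4.5 mM final sodium butyrate as control, followed by a ONE-Glo read.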
NPC1 prom act: qHTS Assay for NPC1 Promoter Activators; Potency, µM (series often up to 9.22 µM), usual class: activators; Huh7 NPC1 promoter luciferase reporter, 24 h; AID 485313, 2010; 320,000 compounds, 2.4% hits; further: nearly all actives have a fitted effect of over 60% in size
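In 1536-well qHTS, Huh7 cells harboring an NPC1 promoter–luciferase construct received compound for 24 h; activation was quantified by luminescence following luciferase reagent addition.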
Numbers stand for hits; - = inactive; ? = inconclusive; . = not tested or not shown; [ ] = remark or other dose. Rows were chosen to be rich in hits. Some 7.5% of all compounds tested hit in one or more screens of this group. The call rests on the fitted dose curve; in most records, active means well fitted curve in the direction sought with a large enough effect; inconclusive means small, poorly fitted or top-dose-only effect, or another doubt; inactive means no such curve, though single readings can be large; an effect the other way counts as inactive or inconclusive.

SMILES	KinaseGlo FLuc	Rab9 promoter act	FLuc modulator	ELG1 genotox	SMN2 splice enh	NPC1 prom act
c1cncc(Nc2nc(-c3cccnc3)cs2)c1	-	-	?	-	-	-
Cc1cc(=O)[nH]c(SCCOc2ccc(OC(C)C)cc2)n1	-	?	15.1µM	5.17µM	?	?
Cn1cccc1C(=O)OCc1cc(-c2ccco2)on1	.	3.2µM	24µM	?	.	3.5µM
CC12CCC(C(=O)Nc3nc4ccc(Br)cc4s3)(OC1=O)C2(C)C (centres undefined)	-	?	19µM	-	?	?
O=C1C2C3C=CC(C4CC34)C2C(=O)N1/N=C/c1cccs1 (centres undefined)	-	-	17µM	-	-	-
O=C(O)CCC(=O)/C=C/c1ccccc1	-	-	-	-	.	-
O=C1/C(=C/c2ccc(O)cc2)SC(=S)N1Cc1cccnc1	-	-	-	-	-	-
CCOCC(O)CNC(=O)c1ccc2nc(Cc3ccc(OC)c(OC)c3)oc2c1 (centres undefined)	.	-	-	-	.	?
CS(=O)(=O)c1ccc2nc(NC(=O)c3ccco3)sc2c1	?	1.6µM	4.8µM	?	7.9µM	2.8µM
Cc1ccc(NC(=O)CSc2nsc(SCC(=O)Nc3ccc(C)cc3C)c2C#N)c(C)c1	.	-	-	-	.	-
Cn1ccc(C(=O)N/N=C/c2c[nH]c3ccccc23)n1	.	?	15µM	?	.	?
Cc1ccc(-n2nnc3c(sc4nc(C)c(C)cc43)c2=O)cc1Cl	.	.	-	.	-	.
CCOC(=O)c1c(C)c(C(=O)Nc2ccc3c(c2)OCCO3)c(C)n1C	-	-	?	-	?	-
Cc1nc(SCC(=O)Nc2nc3ccccc3s2)c(C#N)c(C)c1C	-	-	2.1µM	-	-	-
CCc1c(C)nc(SCC(=O)Nc2ccc3c(c2)OCCO3)[nH]c1=O	-	-	?	-	.	-
CC(=O)Oc1oc(-c2ccccc2)nc1/C=N/c1ccccn1	?	-	21.3µM	?	?	-
CC(C)c1ccc(Cn2ccc3c4c(N)nc(NC5CC5)nc4ccc32)cc1	-	.	.	.	.	.
COC(=O)[C@H](Cc1ccccc1)NC(=O)Cn1cnc2c(NCc3ccccc3)ncnc21	.	.	.	-	.	.
Nc1nc(-c2ccccn2)nc(N)c1Cc1c(F)cccc1Cl	-	-	26.9µM	-	-	-
Cc1cc(C)c(C(=O)COC(=O)c2cc([N+](=O)[O-])ccc2N2CCOCC2)cc1C	.	-	-	-	.	-
CCCC(=O)Nc1ccccc1NC(=O)c1ccc(OCC)cc1	-	-	-	-	-	-
CCCOc1ccc(NC(=O)c2cc3cc(C)ccc3[nH]2)cc1	.	?	-	-	.	1.8µM
Cc1ccc(OCC(=O)Nc2cccc(OCc3cc(=O)n4cccc(C)c4n3)c2)cc1C	.	.	-	.	.	.
CCC(C)NC(=S)Nc1ccccc1 (centres undefined)	.	-	-	-	.	-
O=C(Nc1ccccc1C(=O)O)c1ccc(Br)o1	-	?	19µM	?	-	?
SMILES	KinaseGlo FLuc	Rab9 promoter act	FLuc modulator	ELG1 genotox	SMN2 splice enh	NPC1 prom act
Cn1c(SCC(=O)N2CCOCC2)nnc1-c1cccc(NC(=O)c2ccccc2F)c1	-	-	-	-	-	-
CCCC(=O)Nc1ccc2nn(-c3ccc(CC)cc3)nc2c1	.	.	?	.	-	.
COc1ccccc1NC(=O)c1cnc(SCC(=O)N2CCOCC2)n(C)c1=O	.	.	7.6µM	.	.	.
O=C(CSc1nc2ccc(NC(=O)CSc3nnnn3-c3ccccc3)cc2s1)Nc1ccccc1	-	-	-	-	-	-
CC(=O)COc1ccc2c(c1C)O/C(=C\c1ccco1)C2=O	.	?	5.36µM	?	.	?
N#Cc1c(NC(=O)c2cnccn2)sc2c1CCCC2	-	?	6.01µM	?	10µM	-
O=Cc1cn(-c2ccccc2)nc1-c1ccncc1	-	-	-	-	?	-
COC(=O)c1[nH]c2ccccc2c1CN1CCOCC1	.	-	-	-	.	-
Cc1nnc(NC(=O)c2cccc(F)c2)s1	-	-	?	-	-	-
Cc1noc(C)c1-c1ccc2ncnc(N(C)Cc3ccco3)c2c1	-	.	.	.	3.5µM	.
COc1ccccc1NC(=O)c1ccc2[nH]c(C)c(C)c2c1	.	2.82µM	12µM	?	.	?
CCOC(=O)c1c(NC(=O)c2ccc(S(=O)(=O)N3CCC(C)CC3)cc2)sc2c1CCN(C)C2	.	.	-	.	.	.
Cc1cc(-c2cccc([N+](=O)[O-])c2)nc2ccc3ccccc3c12	-	?	2.7µM	-	-	?
Cc1[nH]n(-c2ccc(F)cc2)c(=O)c1/C=N/c1sc2c(c1C#N)CCCC2	-	-	13µM	-	-	-
CC(C)(C)OC(=O)N1CCC[C@H]1C(=O)N/N=C/c1cccc2nccnc12	.	-	17µM	-	.	-
CCOc1ccc(Oc2ccc(C(F)(F)F)cc2N)cc1	-	-	?	-	-[1.84 µM]	-
Cc1c(-c2nsc(NC(=O)c3ccc(Cl)cc3)n2)nnn1-c1ccc(C(C)C)cc1	.	.	-	.	.	.
COc1ccc(NC(=O)c2ccc(-c3ccc(-c4noc(C)n4)cc3C)cc2)cc1OCCN(C)C	-	.	.	.	-	.
CCCS(=O)(=O)Nc1cc2c(cc1NCc1ccccc1)n(C)c(=O)n2C	.	.	?	.	5.6µM	.
O=S(=O)(Nc1nc2cc3c(cc2nc1Cl)OCCO3)c1ccccc1	-	-	?	-	-	-
O=[N+]([O-])c1ccc2c(c1)nc(CO)n2Cc1ccccc1	.	-	-	-	.	-
COc1ccc(C(=O)N2CCN(Cc3ccccc3)CC2)cc1[N+](=O)[O-]	.	-	-	-	.	-
O=C(Nc1ccc(NC(=O)C23CC4CC(CC(C4)C2)C3)cn1)c1ccco1	-	-	6µM	2.3µM	-	1µM
Cc1cccc(C(=O)Nc2sc3c(c2C#N)CCCCC3)c1	-	1.26µM	0.953µM	?	2µM	0.501µM
Cc1ccc2oc(-c3ccc(Cl)c(NC(=O)c4cc5ccccc5o4)c3)nc2c1	.	.	12µM	.	-	.
SMILES	KinaseGlo FLuc	Rab9 promoter act	FLuc modulator	ELG1 genotox	SMN2 splice enh	NPC1 prom act
O=[N+]([O-])c1ccc2[nH]c(O)c(N=Nc3ccc(F)cc3)c2c1	.	-	-	-	.	-
CS(=O)(=O)N(Cc1ccc(Cl)cc1)c1ccc(C(=O)NCCC2=CCCCC2)cc1	-	-	-	-	-	-
CCOc1ccc(C(=O)NC(=S)Nc2ccccn2)cc1[N+](=O)[O-]	-	?	-	-	-	-
Cc1ccc(C(=O)CCc2ccc(N)cc2)cc1	.	-	?	-	.	-
Cc1cc(C(=O)CN2CCC(C)CC2)c(C)n1-c1ccccc1F	-	-	1.9µM	?	?	-
COc1ccc(Cn2c(SCc3ccc(C(=O)NCCc4ccccc4)cc3)nc3cccnc32)cc1	.	.	-	.	-	.
CCOc1ccc(-n2cc(-c3ccccc3)c3c(NCc4ccc(F)cc4)ncnc32)cc1	.	.	-	.	.	.
O=C(Nc1ccccc1)c1cn2ccccc2n1	.	0.2µM	0.95µM	?	.	0.32µM
